# Assay results: PubChem BioAssay (NCI)
# Several values for one entry are separate records, joined by “and”; a condition that tells them apart may be missing. Equal entries are not always repeated. This is part of a sample that, as a whole, favours compounds with a hit. Of some 79,000 tested, about 15% had one in any assay. More than one record can exist for a structure, and the calls need not agree. Activity calls are given as the source filed them. No stated cut-off is given here; in the data, active means growth inhibition above about 70%; inactive means the rest.
# How the values were obtained:
# [1] = NCI Yeast Anticancer Drug Screen. Data for the rad50 strain (AID 155);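 further: 0% = growth of vehicle-only cultures of the same strain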; settings: S. cerevisiae rad50 strain growth inhibition, stronger effect = higher value
# How it was run: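 Readout: growth inhibition relative to vehicle-treated cultures. Compound exposure was carried out in a genetically defined yeast strain deficient in DNA damage repair.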
# [2] = NCI Yeast Anticancer Drug Screen. Data for the mec2-1 strain (AID 157); settings: S. cerevisiae mec2-1 strain, stronger effect = higher value
# How it was run: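 Yeast mec2-1 mutant treated with compound. Readout: growth inhibition vs vehicle controls.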
# [3] = NCI Yeast Anticancer Drug Screen. Data for the sgs1 mgt1 strain (AID 161);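 further: 0% = growth of cultures given vehicle only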; settings: S. cerevisiae sgs1 mgt1 strain, stronger effect = higher value
# How it was run: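 Genetically altered yeast, compound exposure, growth inhibition relative to vehicle.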
# [4] = NCI Yeast Anticancer Drug Screen. Data for the cln2 rad14 strain (AID 165);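 further: 0% = growth equal to vehicle treated cultures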; settings: S. cerevisiae cln2 rad14 strain, stronger effect = higher value
# How it was run: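 cln2 rad14 yeast strain; compound exposure; growth inhibition read vs vehicle controls.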
# [5] = NCI Yeast Anticancer Drug Screen. Data for the bub3 strain (AID 167); settings: S. cerevisiae bub3 mutant strain, stronger effect = higher value
# How it was run: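 Readout: yeast growth inhibition, expressed relative to vehicle-only wells. The test organism is a mutant strain from a panel with lesions in DNA repair or checkpoint genes.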
# [6] = NCI Yeast Anticancer Drug Screen. Data for the mlh1 rad18 strain (AID 175); settings: S. cerevisiae mlh1 rad18 strain growth inhibition, stronger effect = higher value
# How it was run: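 Yeast w/ defined DNA-repair lesions; compound exposure; growth vs vehicle controls → % inhibition.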
# [7] = at 5.0 µM (retest, dose inferred, filed as 0.5)
# [8] = at 50.0 µM (retest, dose inferred, filed as 5.0)
Structure (SMILES),"growth inhibition [1, 7]","growth inhibition [1, 8]",growth inhibition ([1]; at 50.0 µM),"growth inhibition [2, 7]","growth inhibition [2, 8]",growth inhibition ([2]; at 50.0 µM),"growth inhibition [3, 7]","growth inhibition [3, 8]",growth inhibition ([3]; at 50.0 µM),"growth inhibition [4, 7]","growth inhibition [4, 8]",growth inhibition ([4]; at 50.0 µM),"growth inhibition [5, 7]","growth inhibition [5, 8]",growth inhibition ([5]; at 50.0 µM),"growth inhibition [6, 7]","growth inhibition [6, 8]",growth inhibition ([6]; at 50.0 µM)
CC(C)CC(Nc1c(O)ccc2ccccc12)C(=O)O (stereo unspecified),24% (inactive),98% (active),98.8% (active),0% (inactive),99% (active),99.4% (active),17% (inactive),99% (active),99.3% (active),11% (inactive),99% (active),72.7% (active),15% (inactive),99% (active),95.2% (active),45% (inactive),99% (active),99.3% (active)
O=c1c(Cl)c(Cl)cnn1CCCl,40% (inactive),92% (active),74.9% (active),9% (inactive),48% (inactive),17.6% (inactive),-1% (inactive),47% (inactive),-15.6% (inactive),6% (inactive),32% (inactive),7.15% (inactive),-6% (inactive),69% (inactive),-10.5% (inactive),15% (inactive),71% (active),–
O=NC1C(Cl)C2CC1C1C(Br)C(Br)CC21 (stereo unspecified),4% (inactive) and 3% (inactive),4% (inactive) and 46% (inactive),3.2% (inactive) and 55.5% (inactive) and 48.2% (inactive),23% (inactive) and 4% (inactive),2% (inactive) and 22% (inactive),1.4% (inactive) and 32.1% (inactive) and 34% (inactive),-3% (inactive) and -2% (inactive),2% (inactive) and 29% (inactive),19.9% (inactive) and 66.5% (inactive) and 56.3% (inactive),1% (inactive) and 0% (inactive),1% (inactive) and 16% (inactive),-26.6% (inactive) and 7.1% (inactive) and 6.65% (inactive),4% (inactive) and 0% (inactive),-7% (inactive) and 7% (inactive),-5.1% (inactive) and 11.2% (inactive) and 8.2% (inactive),6% (inactive) and 4% (inactive),31% (inactive) and 52% (inactive),30.6% (inactive) and 69.8% (inactive) and 59.1% (inactive)
O=C1c2ccccc2-n2c1nc1ccccc1c2=O,18% (inactive),83% (active),74% (active),14% (inactive),48% (inactive),57% (inactive),21% (inactive),39% (inactive),29.2% (inactive),30% (inactive),43% (inactive),17.9% (inactive),32% (inactive),57% (inactive),53.1% (inactive),23% (inactive),62% (inactive),–
C/C(N=NC(=S)N1CCCCCC1)=C1\C=CC=CN1O,17% (inactive),38% (inactive),72.9% (active),12% (inactive),31% (inactive),74.2% (active),14% (inactive),27% (inactive),68.4% (inactive),19% (inactive),31% (inactive),30.6% (inactive),21% (inactive),33% (inactive),69% (inactive),24% (inactive),44% (inactive),–
CC[C@](O)(CC(=O)O[C@H]1C(=O)O[C@@H]2C[C@H]3C(C)=CC(=O)[C@@H](O)[C@]3(C)[C@H]3[C@@]4(O)OC[C@]32[C@@H]1[C@@H](C)[C@H]4O)C(C)C,44% (inactive),97% (active),88.9% (active),35% (inactive),98% (active),91.7% (active),57% (inactive),98% (active),88.9% (active),58% (inactive),98% (active),92.1% (active),51% (inactive),98% (active),90.3% (active),50% (inactive),97% (active),–
Cc1n(CC(C)C)c2c([n+]1C)C(=O)c1ccccc1C2=O,34% (inactive),98% (active),85% (active),44% (inactive),99% (active),90.4% (active),44% (inactive),99% (active),91% (active),21% (inactive),95% (active),89% (active),60% (inactive),99% (active),89.5% (active),68% (inactive),98% (active),–
COc1cccc2c1C(=O)c1c(O)c3c(c(O)c1C2=O)C[C@@](O)(C(C)=O)C[C@@H]3OC1CC(O)C(O)C(C)O1 (stereo partly specified),45% (inactive),95% (active),84.7% (active),21% (inactive),94% (active),88.3% (active),25% (inactive),94% (active),85.2% (active),46% (inactive),90% (active),83.3% (active),34% (inactive),96% (active),85.3% (active),40% (inactive),93% (active),–
CO[C@H](C(=O)[C@@H](O)[C@@H](C)O)[C@@H]1Cc2cc3cc(OC4CC(OC5CC(O)C(O)C(C)O5)C(O)C(C)O4)c(C)c(O)c3c(O)c2C(=O)[C@H]1OC1CC(OC2CC(OC3CC(C)(O)C(O)C(C)O3)C(O)C(C)O2)C(O)C(C)O1 (stereo partly specified),12% (inactive),77% (active),72.1% (active) and 5.15% (inactive),7% (inactive),39% (inactive),33% (inactive) and -0.5% (inactive),6% (inactive),37% (inactive),62.4% (inactive) and 17.8% (inactive),21% (inactive),47% (inactive),93.2% (active) and 11.2% (inactive),-2% (inactive),43% (inactive),44.5% (inactive) and 24.1% (inactive),4% (inactive),33% (inactive),41.5% (inactive) and 14.4% (inactive)
